Results on 4 compounds are retold here after PubChem BioAssay.

The nature of test [1]: rapamycin-like changes in RPL19A-GFP expression – cell-based, S. cerevisiae, multiplex flow cytometry, primary screen (AID 1862; in the data active = percent of DMSO control GFP below about 86%;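 note: lower values mimic rapamycin by blocking the RPL19A rise seen in DMSO cells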). Conditions: S. cerevisiae RPL19A-GFP strain, flow cytometry fluorescence, 3 h; at 10 µM; stronger effect = lower value. For orientation: A flow cytometer gives signals particle by particle.
Test [2] in a line: TOR pathway GLN3 branch reporter MEP2-GFP changes – S. cerevisiae, multiplex flow cytometry, primary screen (AID 1867;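 active = GFP response, as percent of the DMSO control, above the screen-wide mean plus 3 SD, about 139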;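 note: median GFP channel fluorescence of barcode-gated MEP2-GFP cells measured by flow cytometry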). Conditions: S. cerevisiae MEP2-GFP strain, 3 h, at 10 µM, stronger effect = higher value, 100% means same as DMSO wells.
A short description of test [3]: TOR pathway RTG branch CIT2 reporter changes – S. cerevisiae, GFP fusion, multiplex flow cytometry, primary screen (AID 1870;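 active = percent response above a set limit, the screen-wide mean plus 3 SD, cut at about 130% in these data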;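 note: barcoded CIT2-GFP strain pooled with four other GFP strains with rapamycin as positive control; median GFP fluorescence per well over plate mean of DMSO wells so 100% = DMSO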). Particulars: S. cerevisiae CIT2-GFP expression, 3 h, at 10 µM, stronger effect = higher value.
The nature of test [4]: TOR pathway LAP4-GFP level changes – S. cerevisiae, multiplex flow cytometry, primary screen (AID 1873;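 active = GFP signal, as percent of the solvent control, above the screen mean plus 3 SD, about 149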). Particulars: S. cerevisiae LAP4-GFP expression, 3 h, at 10 µM, stronger effect = higher value.
Test [5] in a line: hit retest on RPL19A-GFP reporter strain – cell-based, S. cerevisiae, flow cytometry, cherry picks, mother/daughter gates, confirmation (AID 2270;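 active = GFP response below 50% of the DMSO control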). Particulars: 3 h, at 10 µM, stronger effect = lower value, 100 = same GFP as DMSO wells.
The nature of test [6]: yeast TOR pathway reporter LAP4-GFP change – cell-based, cherry picks, flow cytometry, mother/daughter gates, confirmation (AID 2271;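 active = GFP response above 150% of the DMSO control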;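 note: ratio of sample to DMSO plate mean so 100% equals DMSO level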). Conditions: S. cerevisiae LAP4-GFP strain, 3 h, at 10 µM, stronger effect = higher value, 100 means same as DMSO control.
The nature of test [7]: TOR pathway reporter MEP2-GFP, retest of hits – S. cerevisiae, flow cytometry GFP, cherry picks, confirmation (AID 2272;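 active = GFP response above 150% of the DMSO control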;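 note: ratio of well signal to plate DMSO mean so 100% equals DMSO level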). Particulars: S. cerevisiae MEP2-GFP strain, 3 h, at 10 µM, stronger effect = higher value.
Test [8] can be described thus: TOR pathway CIT2 reporter hit retest – S. cerevisiae, GFP fusion, cherry picks, mother/daughter gates, confirmation (AID 2274;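 active = GFP response above 150% of the DMSO level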). Conditions: S. cerevisiae CIT2-GFP strain, flow cytometry, 3 h, at 10 µM, stronger effect = higher value.
Test [9] is described as follows: reduced mouse 2C T cell binding to pMHC/ICAM-1 vesicles – MLPCN validation set, flow cytometry, LFA-1/ICAM-1 modulator project, pilot screen (AID 2523;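 active = response below a set limit, under 55% cells CD8-positive and vesicle-bound, and CD8 cells' 90th-percentile brightness under 279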;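 for vesicle binding response: mean PE anti-B7-1 fluorescence of CD8+ cells relative to row control; 100% = QL9-loaded vesicles with DMSO vehicle in the same plate row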). Particulars: 2C mouse CD8+ T cells, at 7 µM, stronger effect = lower value; double positive events: measured here: CD8+/vesicle+ event percentage.
The target of test [10] is Integrin beta-1 (Homo sapiens) + Integrin alpha-4 (Homo sapiens) (UniProt P13612+P05556). Description: alpha4beta1 integrin LIBS antibody binding reduction – U937 cells, HUTS-21 mAb, flow cytometry, validation set, VLA-4 allosteric modulator project, pilot screen (AID 2674;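 active = inhibition above 50%, about 3 SD of the validation set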;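 note: antibody binding induced by the VLA-4 ligand LDV present at three times its Kd; 0% = LDV ligand with antibody and no compound and 100% = antibody without LDV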). Conditions: HUTS-21 LIBS mAb binding, at 6.7 µM, stronger effect = higher value, binding induced by LDV ligand.
Chain of Integrin beta-1 (Homo sapiens) + Integrin alpha-4 (Homo sapiens) (P05556 whole entry, looked up): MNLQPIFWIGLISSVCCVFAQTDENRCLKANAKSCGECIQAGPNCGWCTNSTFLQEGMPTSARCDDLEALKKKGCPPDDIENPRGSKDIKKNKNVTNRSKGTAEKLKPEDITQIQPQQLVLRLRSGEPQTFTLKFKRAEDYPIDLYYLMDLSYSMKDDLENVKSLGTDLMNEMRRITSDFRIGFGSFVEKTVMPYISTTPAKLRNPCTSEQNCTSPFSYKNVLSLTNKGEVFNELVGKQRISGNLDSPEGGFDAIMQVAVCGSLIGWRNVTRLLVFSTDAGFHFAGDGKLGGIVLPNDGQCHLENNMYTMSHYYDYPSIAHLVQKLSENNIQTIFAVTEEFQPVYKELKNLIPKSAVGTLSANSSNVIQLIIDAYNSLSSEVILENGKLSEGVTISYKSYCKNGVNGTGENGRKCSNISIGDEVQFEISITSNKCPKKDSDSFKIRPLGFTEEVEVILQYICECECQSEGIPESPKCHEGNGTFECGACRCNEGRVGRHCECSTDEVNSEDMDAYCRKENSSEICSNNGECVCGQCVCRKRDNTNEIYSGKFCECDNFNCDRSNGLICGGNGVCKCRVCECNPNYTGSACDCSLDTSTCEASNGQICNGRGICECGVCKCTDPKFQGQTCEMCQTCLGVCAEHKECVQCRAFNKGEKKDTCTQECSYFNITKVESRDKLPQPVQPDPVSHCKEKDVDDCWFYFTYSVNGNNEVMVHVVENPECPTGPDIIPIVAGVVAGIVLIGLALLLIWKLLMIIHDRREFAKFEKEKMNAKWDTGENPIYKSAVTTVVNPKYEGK
Chain of Integrin beta-1 (Homo sapiens) + Integrin alpha-4 (Homo sapiens) (P13612 whole entry, looked up): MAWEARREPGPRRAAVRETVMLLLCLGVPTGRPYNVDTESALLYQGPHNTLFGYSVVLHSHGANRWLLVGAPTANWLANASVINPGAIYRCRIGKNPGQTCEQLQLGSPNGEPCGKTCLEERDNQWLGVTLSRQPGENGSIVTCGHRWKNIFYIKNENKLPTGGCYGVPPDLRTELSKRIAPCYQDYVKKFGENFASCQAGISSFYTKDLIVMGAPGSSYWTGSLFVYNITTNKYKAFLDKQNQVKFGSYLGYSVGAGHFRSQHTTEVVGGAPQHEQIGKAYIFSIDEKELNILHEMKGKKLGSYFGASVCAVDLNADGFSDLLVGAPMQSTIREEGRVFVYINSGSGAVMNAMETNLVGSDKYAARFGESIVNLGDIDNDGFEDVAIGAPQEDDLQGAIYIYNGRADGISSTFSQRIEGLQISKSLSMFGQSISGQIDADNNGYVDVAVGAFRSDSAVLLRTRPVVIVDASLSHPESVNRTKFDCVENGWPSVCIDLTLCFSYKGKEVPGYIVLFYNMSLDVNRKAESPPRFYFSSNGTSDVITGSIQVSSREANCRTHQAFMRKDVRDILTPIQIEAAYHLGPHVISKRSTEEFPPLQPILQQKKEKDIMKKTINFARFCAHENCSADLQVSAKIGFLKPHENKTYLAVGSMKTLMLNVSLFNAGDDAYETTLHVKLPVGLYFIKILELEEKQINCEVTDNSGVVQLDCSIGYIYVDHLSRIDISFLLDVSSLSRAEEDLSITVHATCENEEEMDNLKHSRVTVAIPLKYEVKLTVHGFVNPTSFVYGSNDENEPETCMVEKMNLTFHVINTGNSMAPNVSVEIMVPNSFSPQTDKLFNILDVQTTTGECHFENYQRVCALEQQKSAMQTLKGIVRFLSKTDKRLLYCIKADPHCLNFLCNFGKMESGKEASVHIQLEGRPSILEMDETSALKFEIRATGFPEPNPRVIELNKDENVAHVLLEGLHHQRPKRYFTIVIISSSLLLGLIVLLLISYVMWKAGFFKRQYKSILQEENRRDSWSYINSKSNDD

A short description of test [11]: calorie-restriction mimetic ROS inhibitors, yeast – validation compound set, pilot screen (AID 2706;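 active = superoxide response below 65% of plate, a cut near 3 SD across the whole screen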;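 note: yeast exposed to compound for one week at 30 degrees C before staining; 100% = mean of all compound wells on the same plate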). Particulars: S. cerevisiae aging, superoxide DHE fluorescence; at 10 µM, stronger effect = lower value.
Test [12] concerns the target Beta-adrenergic receptor kinase 1 (Homo sapiens) (UniProt P25098). The experiment in a line: GRK2 binders displacing RNA aptamer, biochemical, validation, human GRK2, bead flow cytometry (AID 488806;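 active = aptamer binding inhibition above 30%, about 3 SD of noise from non-fluorescent compounds; inactive = inhibition at or below 30%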). Particulars: bead-bound GRK2, FAM-aptamer displacement, at 10 µM, stronger effect = higher value.
Test [13] has as its target Beta-2 adrenergic receptor (Homo sapiens) (UniProt P07550). The experiment in a line: agonist-induced loss of surface beta2AR – cell-based, FAP fluorogen, flow cytometry, validation set, pilot screen (AID 504459;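 active = percent response above 42, roughly 3 SD of non-fluorescent test compounds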;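 note: agonist-driven loss of surface beta2AR via internalization measured by FAP dye flow cytometry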). Conditions: Am2.2-beta2AR cells, at 10 µM, stronger effect = higher value.
For test [14], the target named is AP-2 complex subunit beta (Homo sapiens) (UniProt P63010). Description: beta-arrestin/AP2 interaction blockers – biochemical, validation set, GST-AP2 beads, flow cytometry, pilot screen (AID 504541;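 active = inhibition above 54%, about 3 SD of non-fluorescent compounds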;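 note: AP2 carries R879A mutation and is captured from E. coli lysate; bead-bound FITC arrestin peptide fluorescence measuring arrestin peptide binding to AP2; 0% = DMSO wells and 100% = excess unlabeled arrestin peptide control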). Particulars: FITC arrestin peptide, at 10 µM, stronger effect = higher value, AP2 beta2 appendage fragment, R879A mutant.
Chain of AP-2 complex subunit beta (Homo sapiens) (P63010 whole entry, looked up, the tested form may be a part, one chain of several): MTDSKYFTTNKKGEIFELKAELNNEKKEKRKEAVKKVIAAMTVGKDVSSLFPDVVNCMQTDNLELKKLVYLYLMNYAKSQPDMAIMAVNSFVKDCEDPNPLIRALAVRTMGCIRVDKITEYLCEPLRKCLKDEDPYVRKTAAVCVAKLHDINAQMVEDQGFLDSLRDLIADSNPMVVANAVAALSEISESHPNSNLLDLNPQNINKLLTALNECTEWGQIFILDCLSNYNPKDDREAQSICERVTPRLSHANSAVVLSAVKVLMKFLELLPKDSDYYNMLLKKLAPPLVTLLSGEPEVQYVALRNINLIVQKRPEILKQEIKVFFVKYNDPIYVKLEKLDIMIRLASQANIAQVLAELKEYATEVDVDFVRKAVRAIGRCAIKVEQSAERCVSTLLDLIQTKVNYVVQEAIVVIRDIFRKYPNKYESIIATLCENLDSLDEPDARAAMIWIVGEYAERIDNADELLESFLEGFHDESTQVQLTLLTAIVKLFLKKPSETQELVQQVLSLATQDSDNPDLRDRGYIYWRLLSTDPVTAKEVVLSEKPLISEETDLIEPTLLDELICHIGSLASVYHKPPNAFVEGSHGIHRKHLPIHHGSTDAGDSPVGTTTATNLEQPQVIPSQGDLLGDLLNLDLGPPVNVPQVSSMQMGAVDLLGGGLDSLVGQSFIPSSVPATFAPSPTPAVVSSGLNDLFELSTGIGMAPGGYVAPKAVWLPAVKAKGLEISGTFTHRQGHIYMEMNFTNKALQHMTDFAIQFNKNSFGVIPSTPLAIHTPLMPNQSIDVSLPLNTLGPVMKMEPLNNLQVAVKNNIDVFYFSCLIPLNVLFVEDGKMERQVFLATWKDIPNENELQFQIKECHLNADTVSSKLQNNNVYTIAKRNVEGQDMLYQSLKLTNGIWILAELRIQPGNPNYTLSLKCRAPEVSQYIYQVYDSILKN
Test [15] in a line: cytosolic pH regulators acting via V-ATPase – S. cerevisiae, pHLuorin, HTS validation (AID 504600; in the data active = response above about 15%;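 note: plate controls were DMSO for no effect and reference compound for full effect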). Particulars: V-ATPase proton transport, at 10 µM, stronger effect = higher value.
For test [16], the system named is anti-desmoglein-3 scFv antibody binding to human DSG3. Description: blockers of pathogenic pemphigus antibody–desmoglein-3 binding – biochemical, validation compound set, bead-based, flow cytometry, pilot screen (AID 588368;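 active = binding below the plate cutoff, the plate median minus 3 SD, with a reading above zero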;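 note: signal is the median channel fluorescence of bead-bound GFP antibody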). Particulars: Protein G beads, DSG3-Fc, scFv-GFP binding, at 10 µM, stronger effect = lower value.
Test [17] in a line: Nile Red efflux blockade in pump-expressing yeast – validation compound set, multiplex, phenotypic, pilot screen (AID 588506;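 active = efflux inhibition above 0.42, the validation set average plus 4 SD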;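 note: Nile Red retained in cells so higher fluorescence means more efflux inhibition; 0 = negative control wells and 1 = enniatin B 25 µM full block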). Particulars: S. cerevisiae pump-expressing triplex, Nile Red efflux flow cytometry; at 10 µM; stronger effect = higher value; the pumps come from Candida albicans.
The target of test [18] is ATP-binding cassette sub-family B member 6 (Homo sapiens) (UniProt Q9NP58). The experiment in a line: blockers of ABCB6-driven porphyrin uptake – K562-ABCB6 cells, flow cytometry, validation set, pilot screen (AID 588550;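 active = inhibition above the screen-wide mean plus 3 SD, about 51%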;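 note: 0% = DMSO wells and 100% = benzethonium chloride 70 µM positive control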). Particulars: K562-ABCB6 porphyrin accumulation, 1 h, at 10 µM, stronger effect = higher value.
Chain of ATP-binding cassette sub-family B member 6 (Homo sapiens) (Q9NP58 whole entry, looked up): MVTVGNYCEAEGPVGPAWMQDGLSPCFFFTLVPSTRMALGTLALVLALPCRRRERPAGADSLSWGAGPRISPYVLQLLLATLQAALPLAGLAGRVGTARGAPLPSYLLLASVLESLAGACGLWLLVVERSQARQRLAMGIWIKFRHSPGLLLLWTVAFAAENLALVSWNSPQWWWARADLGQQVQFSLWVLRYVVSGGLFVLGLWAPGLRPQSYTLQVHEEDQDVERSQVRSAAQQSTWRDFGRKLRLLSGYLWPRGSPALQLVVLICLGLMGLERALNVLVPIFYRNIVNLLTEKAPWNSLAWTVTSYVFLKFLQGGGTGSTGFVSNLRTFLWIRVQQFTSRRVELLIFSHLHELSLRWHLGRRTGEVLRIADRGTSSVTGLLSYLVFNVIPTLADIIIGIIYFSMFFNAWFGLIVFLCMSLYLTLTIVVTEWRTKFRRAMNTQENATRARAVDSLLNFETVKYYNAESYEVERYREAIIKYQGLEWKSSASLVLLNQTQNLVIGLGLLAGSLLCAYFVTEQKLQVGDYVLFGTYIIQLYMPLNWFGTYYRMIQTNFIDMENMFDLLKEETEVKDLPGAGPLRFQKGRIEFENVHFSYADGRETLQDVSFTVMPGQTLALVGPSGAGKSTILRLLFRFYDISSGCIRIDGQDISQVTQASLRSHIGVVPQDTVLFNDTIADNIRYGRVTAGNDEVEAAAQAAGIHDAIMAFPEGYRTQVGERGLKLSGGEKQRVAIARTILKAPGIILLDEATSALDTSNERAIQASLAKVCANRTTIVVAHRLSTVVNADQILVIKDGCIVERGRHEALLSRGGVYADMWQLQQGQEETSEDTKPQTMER
Test [19] in a line: AML differentiation inducers, ER-HoxA9 marrow cells – cell-based, GFP/MAC1 double positive, flow cytometry, validation set, primary screen (AID 588685).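 Note: compound exposure lasts four days before antibody staining and flow analysis; 0% = DMSO wells and 100% = 5 µM fulvestrant positive control.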 Conditions: stronger effect = higher value, normalized: vehicle 0, fulvestrant 100.
Test [20] in a line: yeast AGP1-GFP level changes, GLN3 branch – cell-based, multiplex flow cytometry, S. cerevisiae, primary screen (AID 1887;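 active = GFP signal above the screen-wide mean plus 3 SD, that is over about 124.5% of the solvent control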;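 note: AGP1-GFP fusion strain of S. cerevisiae within a five-strain barcoded multiplex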). Conditions: 3 h, at 10 µM, stronger effect = higher value.
[21] abbreviates: measured here: daughter cell gate.
The mark [22] stands for this setting: measured here: mother cell gate.

Results filed as inconclusive are left out. Calls of active or inactive are those of the source.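 Rule for the calls, unless noted: active = differentiation response of at least 50%, scaled between solvent and reference control, from cells with both markers; inactive = the rest.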

Chain of Beta-adrenergic receptor kinase 1 (Homo sapiens) (P25098 whole entry, looked up): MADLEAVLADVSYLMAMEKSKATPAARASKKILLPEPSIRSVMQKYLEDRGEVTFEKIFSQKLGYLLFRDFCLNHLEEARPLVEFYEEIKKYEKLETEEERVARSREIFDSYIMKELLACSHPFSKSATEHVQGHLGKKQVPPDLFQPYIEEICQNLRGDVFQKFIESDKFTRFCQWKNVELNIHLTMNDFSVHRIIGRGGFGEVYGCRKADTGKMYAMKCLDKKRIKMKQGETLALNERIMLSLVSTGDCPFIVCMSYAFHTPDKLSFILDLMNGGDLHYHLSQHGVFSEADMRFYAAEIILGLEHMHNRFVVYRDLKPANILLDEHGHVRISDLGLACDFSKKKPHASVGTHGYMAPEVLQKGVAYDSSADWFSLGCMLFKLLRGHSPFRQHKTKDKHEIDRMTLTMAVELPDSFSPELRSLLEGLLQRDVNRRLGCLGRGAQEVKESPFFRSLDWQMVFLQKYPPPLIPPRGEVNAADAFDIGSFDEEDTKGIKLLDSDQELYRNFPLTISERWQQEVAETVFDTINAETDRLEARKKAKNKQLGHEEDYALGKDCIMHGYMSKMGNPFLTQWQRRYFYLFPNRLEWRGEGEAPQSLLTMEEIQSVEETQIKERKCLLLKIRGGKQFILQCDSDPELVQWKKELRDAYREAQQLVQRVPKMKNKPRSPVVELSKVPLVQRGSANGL
Chain of Beta-2 adrenergic receptor (Homo sapiens) (P07550 whole entry, looked up): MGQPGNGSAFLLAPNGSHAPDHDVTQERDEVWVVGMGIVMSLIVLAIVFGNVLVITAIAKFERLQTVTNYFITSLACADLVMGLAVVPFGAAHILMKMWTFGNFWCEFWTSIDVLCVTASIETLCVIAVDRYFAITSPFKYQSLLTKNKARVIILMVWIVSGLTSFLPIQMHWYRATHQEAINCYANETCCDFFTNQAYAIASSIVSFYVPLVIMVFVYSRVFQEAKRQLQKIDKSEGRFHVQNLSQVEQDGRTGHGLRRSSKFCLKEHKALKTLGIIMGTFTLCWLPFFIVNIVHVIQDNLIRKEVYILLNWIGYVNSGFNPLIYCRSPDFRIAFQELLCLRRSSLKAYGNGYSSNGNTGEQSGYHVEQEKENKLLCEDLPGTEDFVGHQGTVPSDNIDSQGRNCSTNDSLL

Usually inhibition stands for the drop in the measured response relative to a control, in per cent. As for `O=c1[nH]c(=O)n([C@H]2C[C@H](O)[C@@H](CO)O2)cc1F`, in [1], the percent of DMSO control GFP is 91.1% (inactive). Also, the GFP response vs DMSO in test [2] was 142% (active); in [4], 93.5% (inactive); in test [5], 98.6% (inactive); in [5] (setting [21]), 97.8%; in test [5] (setting [22]), 99.2%; in test [7] it was 101% (inactive). For the same compound, in test [3], the percent response of DMSO control was 101% (inactive). For the same compound, the figures for the GFP response relative to DMSO in test [6], in test [6] (measured here: daughter cell gate response) and in test [6] (measured here: mother cell gate response) were 97.3% (inactive), 96.6% and 97.2%, respectively. Moreover, the GFP response, % of DMSO in test [8] is 93.4% (inactive); in test [8] (setting [21]), 93.7%; in test [8] (setting [22]), 93.7%. The double positive events in [9] is 72.9%. Further, the vesicle binding response in test [9] was 155% (inactive). For the same compound, the inhibition in [10] was 4.52% (inactive); in test [14], 1.52% (inactive); in [18], 11% (inactive). For the same compound, the superoxide response (% of plate) in test [11] was 94.8% (inactive). For the same compound, the aptamer binding inhibition in test [12] was 9% (inactive). For the same compound, the figures for the response in test [13] and in test [15] were -2.6% (inactive) and -0.54% (inactive), respectively. The binding (% of control) in [16] is 98% (inactive). Also, the efflux inhibition (fraction of control) in test [17] was -0.38 (inactive). Also, in test [19], the differentiation response is -5.73% (inactive).
Regarding `Cc1cccc(N(C)C(=S)Oc2ccc3ccccc3c2)c1`, the percent of DMSO control GFP in [1] was 94.4% (inactive). The values for the GFP response vs DMSO in [2] and in test [4] were 114% (inactive) and 78.7% (inactive), respectively. For the same compound, in test [3], the percent response of DMSO control was 95.2% (inactive). Further, the GFP response, % of DMSO in test [20] is 97.5% (inactive). This compound gave a double positive events in test [9] of 86.4%. Also, the values for the inhibition in [10], in [14] and in [18] were -8.09% (inactive), -3.34% (inactive) and 8% (inactive), respectively. The superoxide response (% of plate) in test [11] was 87.4% (inactive). The aptamer binding inhibition in test [12] was 0% (inactive). Besides, the values for the response in test [13] and in test [15] were 11.2% (inactive) and 4.82% (inactive), respectively. Moreover, the binding (% of control) in test [16] was 106% (inactive). Moreover, the efflux inhibition (fraction of control) in test [17] was -0.38 (inactive). Further, the differentiation response in test [19] was -1.64% (inactive).
For the compound `Cc1cccc(C)c1NS(=O)(=O)c1ccc(NC(=O)c2ccc(Cl)c([N+](=O)[O-])c2)cc1`, the percent of DMSO control GFP in test [1] was 97.7% (inactive). In addition, the GFP response vs DMSO in test [2] was 110% (inactive); in test [4], 72.6% (inactive). The percent response of DMSO control in test [3] was 116% (inactive). In test [9], the double positive events was found to be 62.8%. Also, in test [9], the vesicle binding response is 163% (inactive). The inhibition in test [10] was 9.37% (inactive); in [14] it was 4.81% (inactive); in test [18], 9% (inactive). Also, in test [11], the superoxide response (% of plate) was 103% (inactive). For the same compound, the aptamer binding inhibition in [12] is 0% (inactive). Further, the response in test [13] is -4.38% (inactive); in test [15], 13% (inactive). For the same compound, the binding (% of control) in test [16] was 100% (inactive). The efflux inhibition (fraction of control) in [17] is -0.2 (inactive). For the same compound, the differentiation response in [19] was 13.1% (inactive).
Turning to `O=C1OC(=O)C2C1[C@@H]1CC[C@H]2O1` (some centres undefined), in test [1], the percent of DMSO control GFP is 96.6% (inactive). Also, the GFP response vs DMSO in test [2] was 103% (inactive); in [4] it was 72.6% (inactive). Moreover, the percent response of DMSO control in [3] was 118% (inactive). The compound also gave a double positive events in [9] of 60.8%. For the same compound, the vesicle binding response in test [9] is 195% (inactive). In addition, the results for the inhibition in test [10], in test [14] and in test [18] were -8.09% (inactive), -1.78% (inactive) and 7% (inactive), respectively. Besides, the superoxide response (% of plate) in test [11] is 94.4% (inactive). Besides, the aptamer binding inhibition in [12] was 3% (inactive). Also, the response in [13] is -8.34% (inactive); in test [15], -0.92% (inactive). Besides, the binding (% of control) in test [16] was 107% (inactive). In addition, the efflux inhibition (fraction of control) in test [17] was -0.24 (inactive). Moreover, the differentiation response in test [19] was -0.82% (inactive).
